Most compounds without a hit are left out; they make up all but 3% or so of the library.
TRPM1 prom inh: MITF TRPM1 promoter inhibition in SK-MEL-5 cells | SK-MEL-5 TRPM1 promoter luciferase, 24 h | inhibition, % at 12.5 µM | 0.83% of 330,000 active | AID 488899;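 active means mean inhibition across replicates of 60% or more, whatever share of single replicates reaches that level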
KKLEB cytotox: reduces viability of KKLEB cystic fibrosis airway cells | KKLEB CF airway cells viability, ATPlite luminescence, overnight; stronger effect = lower value; cells stimulated with P. aeruginosa culture filtrate | activity change (cytotoxicity), % at 5 µM | 0.36% of 360,000 active | AID 602141;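 active means corrected activity change at or below -50% at 5 µM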
EBV LMP1 NFkB: Epstein-Barr LMP1 NF-kappaB reporter inhibition; LMP1-induced NF-kappaB luciferase reporter cells, luminescence; inhibition, % at 12.5 µM; 0.69% of 350,000 active; in the data active means inhibition above about 41%;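 further: 0% = neutral control wells and 100% = reference inhibitor control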
CF NFkB inh: blocks PAF-induced NF-kB reporter in cystic fibrosis cells; AID 588850; 0.86% of 360,000 active; inhibition, % at 5 µM; KKLEB NF-kB-GFP reporter, GFP fluorescence overnight;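 active means at least 50% inhibition at 5 µM, scaled per plate between neutral and stimulator controls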;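 further: PAF is a Pseudomonas aeruginosa culture filtrate used as stimulus; plate controls were PAF-stimulated DMSO wells for no effect and unstimulated DMSO wells for full effect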
HIF-2a inh: inhibitors of HIF-2a; 786-0 RCC cells HIF-2a reporter, luciferase luminescence, overnight; inhibition, % at 18.8 µM; 0.72% of 360,000 active; AID 624352;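 active means inhibition of the luminescence signal of 40% or more relative to plate controls, in a single-dose primary screen at 18.75 µM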
Peg3 promoter: Peg3 promoter activity inhibition; 1.7% of 360,000 active; inhibition, % at 20 µM; HeLa PEG-Prom luciferase reporter, luminescence, overnight;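 active means inhibition of at least 50% at 20 µM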
Mdm2 MdmX conf: Mdm2/MdmX (human) interaction inhibition, confirmed; shares compounds with HIF-2a inh; SaOS-2 split-luciferase Mdm2/MdmX complementation, luminescence; inhibition, % at 8 µM; 99% of 740 active;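 active means mean inhibition of the luminescence signal across two replicates at or above 26 percent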
Target sequence (O15151 whole entry, looked up): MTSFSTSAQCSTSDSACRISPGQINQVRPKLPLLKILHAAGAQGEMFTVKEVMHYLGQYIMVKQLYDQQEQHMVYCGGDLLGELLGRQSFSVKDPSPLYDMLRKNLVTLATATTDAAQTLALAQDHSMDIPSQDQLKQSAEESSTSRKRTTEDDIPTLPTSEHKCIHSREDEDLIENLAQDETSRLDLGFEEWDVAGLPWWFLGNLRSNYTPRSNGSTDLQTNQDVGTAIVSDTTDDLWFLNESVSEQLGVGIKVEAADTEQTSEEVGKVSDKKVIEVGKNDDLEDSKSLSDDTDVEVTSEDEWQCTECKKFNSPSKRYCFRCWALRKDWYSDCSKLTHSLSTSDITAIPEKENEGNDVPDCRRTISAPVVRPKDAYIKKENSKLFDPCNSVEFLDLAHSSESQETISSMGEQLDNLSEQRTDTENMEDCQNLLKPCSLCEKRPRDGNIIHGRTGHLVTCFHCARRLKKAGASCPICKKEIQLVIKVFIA
Target sequence (Q00987 whole entry, looked up): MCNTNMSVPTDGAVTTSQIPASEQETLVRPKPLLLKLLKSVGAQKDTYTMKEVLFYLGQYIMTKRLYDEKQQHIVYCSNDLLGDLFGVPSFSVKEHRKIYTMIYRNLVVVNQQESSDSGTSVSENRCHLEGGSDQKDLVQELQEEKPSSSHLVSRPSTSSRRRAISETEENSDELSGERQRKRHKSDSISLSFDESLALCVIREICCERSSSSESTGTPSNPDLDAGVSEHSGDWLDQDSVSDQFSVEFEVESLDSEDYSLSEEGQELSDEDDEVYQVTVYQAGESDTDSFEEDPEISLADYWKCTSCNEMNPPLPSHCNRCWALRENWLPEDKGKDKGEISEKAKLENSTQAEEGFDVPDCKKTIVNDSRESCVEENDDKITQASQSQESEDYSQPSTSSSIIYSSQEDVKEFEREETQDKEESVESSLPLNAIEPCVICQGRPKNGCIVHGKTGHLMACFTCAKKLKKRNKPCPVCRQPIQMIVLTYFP
HIF-2a inh conf: HIF-2a inhibition, single concentration confirmation | 786-0 RCC cells, HIF-2a luciferase reporter luminescence, overnight | shares compounds with HIF-2a inh | inhibition, % at 18.8 µM | 56% of 1,800 active;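 active means mean inhibition across four replicates of at least 40 percent at the single tested concentration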
HIF-1a cs: counter-screen for HIF-2a inhibitors: HIF-1a inhibition in MiaPaCa-2 cells. inhibition, % at 18.8 µM. MiaPaCa-2 HIF-1a luciferase reporter, desferoxamine, overnight. 72% of 1,800 active. shares compounds with HIF-2a inh;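 active means mean inhibition of the reporter signal across four replicates at the single tested dose of 50% or more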
* marks the source's active call; other numbers are inactive results; ? = inconclusive; nt = no result shown.

SMILES | TRPM1 prom inh | KKLEB cytotox | EBV LMP1 NFkB | CF NFkB inh | HIF-2a inh | Peg3 promoter | HIF-2a inh conf | HIF-1a cs | others
O=C(O)CCCCCCCCCCC1CCC(O)C1O (configuration not stated) | 26.1 | -6.4 | 5.6 | 12.3 | 54.3* | 12.1 | 75.4* | 51.7*
C[C@@H]1CC=C[C@H]2[C@H]1C(=O)N(Cc1ccccc1)[C@H]2c1ccoc1 | -10.3 | -5.3 | -5.5 | 28.0 | 18.9 | -47.9 | nt | nt
CC(=O)c1c(C)[nH]c(C(=O)Nc2ccc(C)cn2)c1C | 45.4 | 5.3 | 58.1* | -24.7 | 45.8* | 48.7 | 60.4* | 56.4*
Cc1c(/C(O)=C2/C(=O)C(=O)N(CCN3CCOCC3)C2c2ccccn2)cnn1-c1ccccc1 (configuration not stated) | 46.7 | -3.4 | 54.7* | -0.7 | 72.8* | 33.5 | 40.4* | 58.7*
Cc1ccc(NC(=O)c2ccc(Cl)c(N3C(=O)C=CC3=O)c2)cc1 | 37.9 | -1.0 | 7.0 | 28.0 | 49.4* | 101.2* | 24.7 | -34.0
CCN(CC(=O)Nc1ccc(NC(C)=O)cc1)C(=O)C1(c2ccc(Cl)cc2)CCC1 | nt | 12.3 | -1.3 | -53.6 | 50.9* | 16.9 | 31.8 | 1.3
Cn1nnnc1Sc1ncnc2scc(-c3ccc([N+](=O)[O-])cc3)c12 | 98.4* | -63.2* | 74.0* | 71.4* | 91.6* | 102.2* | 97.2* | 100.5* | Mdm2 MdmX conf=102.7*
CCCCCOc1ccc(CN2CCOCC2)cc1Cl | -52.2 | 9.0 | -85.2 | -17.1 | -185.2 | -230.7 | nt | nt
CCOC(=O)C(C)(C)N(Cc1ccccc1C)S(=O)(=O)c1ccc(Cl)c([N+](=O)[O-])c1 | 8.3 | -1.0 | 3.8 | 1.7 | 40.4* | 100.2* | 20.7 | 42.1
CCc1nc2ccc(C(=O)Nc3cc(-c4ccccc4)ccc3OC)cn2c1N(C)Cc1ccc(OC)cc1 | nt | -18.2 | nt | 29.0 | -38.5 | -13.3 | nt | nt
O=C(O)c1cc(-c2ccccc2Cl)n(-c2ccc(F)cc2)n1 | 5.0 | 7.4 | -6.6 | -3.2 | 10.6 | -2.1 | nt | nt
COc1ccc(C(NC(C)=O)c2cc(Cl)c3cccnc3c2O)cc1OC (configuration not stated) | 39.9 | -4.0 | -5.3 | 13.8 | 1.9 | 38.0 | nt | nt
CN(C)c1ncnc2c1ccn2C1OC(CO)C(O)C1O (configuration not stated) | 3.9 | -63.0* | 7.1 | 36.5 | 43.7* | 7.6 | 34.4 | 27.1
CNC(=O)c1nnsc1S(=O)(=O)c1ccc(Cl)cc1 | 85.1* | -92.4* | 67.9* | 90.5* | 64.6* | 105.5* | 73.6* | 50.1* | Mdm2 MdmX conf=103.7*
COc1ccccc1NC(=O)N(C)C[C@H]1Oc2ncc(C#CCN(C)C)cc2C(=O)N([C@H](C)CO)C[C@H]1C | nt | 20.7 | 2.9 | -33.6 | 10.4 | -18.2 | nt | nt
Fc1ccc(/C=C2\CCCC3=C2Nc2ncnn2C3c2ccc(F)cc2)cc1 (configuration not stated) | 87.8* | -44.4 | 1.1 | 79.6* | 86.1* | 91.3* | 15.9 | 66.0*
COc1cc(F)cc(-c2ccc3c(c2)c(-c2cccs2)c(-c2cc(OC)cc(OC)c2)n3C)c1 | -3.8 | -21.4 | 23.2 | 24.6 | 12.3 | 4.1 | nt | nt
Cc1c(C(=O)NCCC#N)sc(=O)n1Cc1ccc(C(=O)N(C)C)cc1 | nt | -17.7 | nt | 12.9 | 5.5 | 7.8 | nt | nt
Cc1nn(C)c(C)c1CN(C)C(=O)c1cnn2c1NC(c1ccccc1)CC2C(F)(F)F (configuration not stated) | 18.4 | -4.1 | 8.6 | 12.6 | 42.8* | 35.2 | 27.7 | 9.2
Brc1ccc(-c2cn3nc4c(nc3n2)CCCC4)cc1 | 36.2 | 10.7 | 37.8 | -17.0 | -193.1 | -99.3 | nt | nt
Cc1ccc(C)c(-n2nnnc2Sc2nnnn2-c2ccccc2)c1 | 21.4 | -68.3* | 13.1 | 92.0* | 29.2 | 95.8* | nt | nt | Mdm2 MdmX conf=103.2*
CC(=O)Nc1cc(-c2cccc(C(=O)NCCN(C)C)c2)cn2c(-c3cccc(C(F)(F)F)c3)cnc12 | nt | -29.5 | nt | -78.9 | 94.9* | 98.9* | 0.8 | 104.7*
CCC(=O)Nc1ccc(C(=O)Cn2ncc(Cl)c(Cl)c2=O)cc1 | ? | -3.9 | -74.7 | 43.9 | 89.7* | 106.3* | -9.0 | 105.1*
CS(=O)(=O)Nc1cccc(NC(=O)C2Cc3c(-c4ccco4)ccnc3O2)c1 (configuration not stated) | nt | -33.4 | nt | 24.1 | 20.9 | 38.8 | nt | nt

Screening results from PubChem.
